Holding throughout (assay): DAPPL (digital affinity profiling via proximity ligation, sequencing); 10 mM Tris-HCl pH 7.5, 50 mM NaCl, 1 mM DTT, 4% glycerol, room temperature, 30 min; GST-TFs on glutathione beads, 16-mer random dsDNA library, 0.1% formaldehyde crosslink after washing; high values mean tight binding
What all share (details): protein: recombinant; tags: N-terminal GST; dsDNA, one strand shown

Assay [1] concerns the target T1, ELK1 (Homo sapiens, UniProt P19419 1-428).
T1 sequence: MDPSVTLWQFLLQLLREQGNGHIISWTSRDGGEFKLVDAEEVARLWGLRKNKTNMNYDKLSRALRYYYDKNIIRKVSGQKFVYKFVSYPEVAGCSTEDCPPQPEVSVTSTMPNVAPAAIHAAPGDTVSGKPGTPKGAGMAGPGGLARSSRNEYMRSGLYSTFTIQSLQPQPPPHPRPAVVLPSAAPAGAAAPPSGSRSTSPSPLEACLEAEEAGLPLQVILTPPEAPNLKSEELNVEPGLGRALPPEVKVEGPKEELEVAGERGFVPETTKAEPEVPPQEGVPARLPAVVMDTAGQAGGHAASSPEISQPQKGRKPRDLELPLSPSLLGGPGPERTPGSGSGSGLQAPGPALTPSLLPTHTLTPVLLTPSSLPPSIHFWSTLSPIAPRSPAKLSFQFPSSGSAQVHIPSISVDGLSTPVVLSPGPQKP
The essentials: (§1)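 A tag-only sample was pooled with DNA-barcoded human transcription factors that had been expressed in yeast as GST fusions and captured on glutathione beads. The pools were incubated for 30 min at room temperature with 200 nmole of a random double-stranded 16-mer DNA library in Tris/NaCl/DTT/glycerol buffer, then washed, crosslinked with 0.1% formaldehyde, proximity-ligated (BsaI/T4 ligase, 1 h, 37 °C), PCR-amplified and sequenced on an Illumina NextSeq500. Binding signal is each hexamer's read frequency for a factor divided by its frequency for the tag-only sample.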

Assay [2] concerns the target T2, GABPA (Homo sapiens, UniProt Q06546 1-454).
T2 sequence: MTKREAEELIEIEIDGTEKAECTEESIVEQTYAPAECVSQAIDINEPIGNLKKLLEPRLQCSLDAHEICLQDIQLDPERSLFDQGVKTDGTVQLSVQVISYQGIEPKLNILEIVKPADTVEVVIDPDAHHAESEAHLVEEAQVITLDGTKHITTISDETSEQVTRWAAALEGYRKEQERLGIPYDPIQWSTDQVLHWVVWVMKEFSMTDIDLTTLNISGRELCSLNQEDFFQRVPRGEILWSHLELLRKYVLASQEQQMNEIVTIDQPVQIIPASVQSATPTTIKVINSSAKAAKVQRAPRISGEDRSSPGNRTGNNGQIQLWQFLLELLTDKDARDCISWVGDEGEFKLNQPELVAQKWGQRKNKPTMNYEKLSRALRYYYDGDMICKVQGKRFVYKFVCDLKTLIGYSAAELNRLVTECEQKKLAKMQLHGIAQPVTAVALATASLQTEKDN
Summed up:
as §1

In assay [3] the target is T3, ERG (Homo sapiens, UniProt P11308 1-479).
T3 sequence: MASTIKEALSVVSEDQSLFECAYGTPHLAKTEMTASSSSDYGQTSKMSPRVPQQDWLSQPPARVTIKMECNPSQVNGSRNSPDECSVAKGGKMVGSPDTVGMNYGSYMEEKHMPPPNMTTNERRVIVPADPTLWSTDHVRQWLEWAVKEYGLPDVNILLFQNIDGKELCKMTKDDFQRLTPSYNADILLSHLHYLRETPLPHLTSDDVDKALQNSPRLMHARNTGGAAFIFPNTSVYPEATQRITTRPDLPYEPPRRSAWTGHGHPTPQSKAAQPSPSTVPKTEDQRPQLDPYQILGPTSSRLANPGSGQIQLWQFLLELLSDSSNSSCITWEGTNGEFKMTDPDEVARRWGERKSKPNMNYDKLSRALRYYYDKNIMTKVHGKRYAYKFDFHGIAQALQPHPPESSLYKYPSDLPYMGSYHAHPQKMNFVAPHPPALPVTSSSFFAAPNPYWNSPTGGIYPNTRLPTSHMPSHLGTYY
The essentials: as §1

In assay [4] the target is ELF1 (Homo sapiens, UniProt P32519 1-619). Summed up: as §1
Chain of ELF1 (P32519 whole entry): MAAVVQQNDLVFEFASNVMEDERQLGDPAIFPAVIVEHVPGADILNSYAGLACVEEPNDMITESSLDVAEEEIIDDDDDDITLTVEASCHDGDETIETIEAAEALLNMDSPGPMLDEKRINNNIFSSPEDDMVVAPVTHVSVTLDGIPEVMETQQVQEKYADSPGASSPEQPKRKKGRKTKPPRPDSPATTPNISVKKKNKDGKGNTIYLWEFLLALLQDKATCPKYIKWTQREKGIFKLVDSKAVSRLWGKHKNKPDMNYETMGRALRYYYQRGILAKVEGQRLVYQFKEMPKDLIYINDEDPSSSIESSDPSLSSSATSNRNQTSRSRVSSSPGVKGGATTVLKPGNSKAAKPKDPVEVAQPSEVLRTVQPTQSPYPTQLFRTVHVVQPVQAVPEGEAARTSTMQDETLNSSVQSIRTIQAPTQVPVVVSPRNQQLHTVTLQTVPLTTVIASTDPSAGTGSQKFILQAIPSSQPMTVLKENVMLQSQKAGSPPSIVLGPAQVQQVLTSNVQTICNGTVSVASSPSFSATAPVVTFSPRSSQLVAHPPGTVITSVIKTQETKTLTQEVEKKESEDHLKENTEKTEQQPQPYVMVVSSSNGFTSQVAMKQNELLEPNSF
The target of assay [5] is T4, EHF (Homo sapiens, UniProt Q9NZC4 1-300).
T4 sequence: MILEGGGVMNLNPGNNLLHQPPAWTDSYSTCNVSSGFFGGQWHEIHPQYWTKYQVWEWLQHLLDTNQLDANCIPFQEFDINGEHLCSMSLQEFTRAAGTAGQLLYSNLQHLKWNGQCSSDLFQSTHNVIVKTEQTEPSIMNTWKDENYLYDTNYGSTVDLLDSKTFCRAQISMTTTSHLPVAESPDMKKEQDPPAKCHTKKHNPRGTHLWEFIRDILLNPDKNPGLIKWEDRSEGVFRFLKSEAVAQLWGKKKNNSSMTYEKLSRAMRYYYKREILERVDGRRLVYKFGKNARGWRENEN
Summed up:
as §1

In assay [6] the target is SPIB (Homo sapiens, UniProt Q01892 1-262). Summed up:
as §1

Assay [7] has as its target T5, ELK3 (Homo sapiens, UniProt P41970 1-407).
T5 sequence: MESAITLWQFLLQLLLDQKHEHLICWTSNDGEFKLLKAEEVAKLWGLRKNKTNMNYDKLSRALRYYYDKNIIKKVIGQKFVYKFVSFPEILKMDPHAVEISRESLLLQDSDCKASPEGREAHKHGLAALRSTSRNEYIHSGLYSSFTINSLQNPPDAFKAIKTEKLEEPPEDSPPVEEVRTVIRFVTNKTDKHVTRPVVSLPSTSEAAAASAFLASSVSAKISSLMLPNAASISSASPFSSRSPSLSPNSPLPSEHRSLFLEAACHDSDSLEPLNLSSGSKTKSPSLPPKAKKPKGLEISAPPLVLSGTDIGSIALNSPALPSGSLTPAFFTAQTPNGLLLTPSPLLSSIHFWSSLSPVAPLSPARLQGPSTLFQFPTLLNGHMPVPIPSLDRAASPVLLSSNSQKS
The essentials:
as §1

Assay [8] deals with T6, SPIC (Homo sapiens, UniProt Q8N5J4 1-248).
T6 sequence: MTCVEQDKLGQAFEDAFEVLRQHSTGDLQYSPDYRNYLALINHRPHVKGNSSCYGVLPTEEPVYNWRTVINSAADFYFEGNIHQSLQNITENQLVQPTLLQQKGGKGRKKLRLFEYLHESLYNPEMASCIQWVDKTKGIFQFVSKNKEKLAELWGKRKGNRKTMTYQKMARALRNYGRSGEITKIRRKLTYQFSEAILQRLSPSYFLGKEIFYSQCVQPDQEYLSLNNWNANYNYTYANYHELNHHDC
Summed up: as §1

The target in assay [9] is ELF4 (Homo sapiens, UniProt Q99607 1-663). Summed up: as §1
Chain of ELF4 (Q99607 whole entry): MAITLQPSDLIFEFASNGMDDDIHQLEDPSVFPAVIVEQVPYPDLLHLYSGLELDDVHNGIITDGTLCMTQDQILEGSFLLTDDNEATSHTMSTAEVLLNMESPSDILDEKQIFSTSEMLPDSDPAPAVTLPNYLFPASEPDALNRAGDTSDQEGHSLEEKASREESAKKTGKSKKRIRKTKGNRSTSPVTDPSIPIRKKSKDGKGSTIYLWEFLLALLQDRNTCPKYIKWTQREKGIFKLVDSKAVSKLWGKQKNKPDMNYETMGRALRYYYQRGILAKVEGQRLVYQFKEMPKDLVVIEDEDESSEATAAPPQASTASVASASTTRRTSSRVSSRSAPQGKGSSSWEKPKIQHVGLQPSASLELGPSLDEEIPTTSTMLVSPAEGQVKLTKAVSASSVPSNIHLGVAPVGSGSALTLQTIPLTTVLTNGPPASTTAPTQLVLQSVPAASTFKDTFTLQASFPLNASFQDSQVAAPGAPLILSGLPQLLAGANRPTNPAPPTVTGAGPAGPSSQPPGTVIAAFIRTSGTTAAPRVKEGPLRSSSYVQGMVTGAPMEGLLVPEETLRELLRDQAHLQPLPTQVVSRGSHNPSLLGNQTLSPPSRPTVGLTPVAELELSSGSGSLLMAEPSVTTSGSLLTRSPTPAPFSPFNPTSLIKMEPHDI

These results are taken from article PMC7862700, “An all-to-all approach to the identification of sequence-specific readers for epigenetic DNA modifications on cytosine”.

Chain of SPIB (Q01892 whole entry): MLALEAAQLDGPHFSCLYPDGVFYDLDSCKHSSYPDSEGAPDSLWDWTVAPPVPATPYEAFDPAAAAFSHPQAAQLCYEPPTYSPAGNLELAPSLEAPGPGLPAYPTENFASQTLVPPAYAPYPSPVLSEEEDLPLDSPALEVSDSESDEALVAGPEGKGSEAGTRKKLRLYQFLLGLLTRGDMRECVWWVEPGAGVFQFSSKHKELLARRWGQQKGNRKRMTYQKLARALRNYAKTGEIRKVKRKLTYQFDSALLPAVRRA

With TGATTA, the binding signal in [1] is 1.17 fold enrichment (6-mer frequency, TF over GST control); in [2] it was 1.1 fold enrichment (6-mer frequency, TF over GST control); in [3], 1.02 fold enrichment (6-mer frequency, TF over GST control); in assay [4], 1.09 fold enrichment (6-mer frequency, TF over GST control); in [5] it was 1.11 fold enrichment (6-mer frequency, TF over GST control); in assay [6] it was 1.07 fold enrichment (6-mer frequency, TF over GST control). For the same sequence, the binding signal in assay [7] is 1.07 fold enrichment (6-mer frequency, TF over GST control); in [8], 1.17 fold enrichment (6-mer frequency, TF over GST control); in assay [9], 1.07 fold enrichment (6-mer frequency, TF over GST control).
